# HCV inhibitor: qHTS Assay for Inhibitors of Hepatitis C Virus (HCV); Huh7.5.1 HCVcc-Cre infection, luciferase reporter, 44 h; Potency, µM (titrated, usually from 41.8 µM), inactives show at the top dose activity change, negative = inhibition, hits mostly inhibitors; hit rate 3.4% among 340,000; further: potency means the concentration at half of the fitted maximal effect; on the % scale 0 is the no-effect control and ±100 the full control effect
#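 Seed cells (1,000/well) for 4 h; treat with compound and infect with HCVcc-Cre, moi about 0.5. Incubate 44 h, then detect luciferase activity.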
# Cycloheximide cs: Cycloheximide Counterscreen for Small Molecule Inhibitors of Shiga Toxin; max response, %; cell reporter, cycloheximide protein synthesis inhibition counterscreen; AID 2314, 2010; hit rate 12% among 300,000; in the data active means max response mostly above about 13%, no sharp cut-off; inactive means mostly below about 14%; further: read at 38.3 µM for the half of the compounds with a filed dose; 0% is about no effect
# AMA1-RON2 inh: qHTS for Inhibitors of AMA1-RON; Towards Development of Antimalarial Drug Lead: Primary Screen | Plasmodium falciparum AMA1 (3D7) - RON2 peptide interaction | AlphaScreen AMA1-biotinylated RON2 peptide binding | hit rate 0.2% among 360,000 | Potency, µM (top dose mostly 58.2 µM), for inactives: at the highest dose activity change, negative = inhibition, actives largely listed as inhibitors;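 further: potency means the concentration at half of the fitted maximal effect; 0% = vehicle wells and -100% = peptide control; nearly all actives have a fitted effect of over 45% in size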
#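 AMA1 (3D7) with his tag at 25 nM final met compounds first, then biotinylated RON2 peptide at 25 nM; detection used donor plus acceptor beads, 10 µg/mL apiece, read by AlphaScreen after 30 min at room temperature.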
# Pf growth 96h: Primary qHTS for delayed death inhibitors of the malarial parasite plastid, 96 hour incubation; Potency, µM (doses to about 28.7 µM), inactives show top-dose activity change, negative = inhibition, actives largely listed as inhibitors; hit rate 6.9% among 320,000; P. falciparum luciferase reporter growth, 96 h; further: potency means the concentration at half of the fitted maximal effect; on the % scale 0 is the no-effect control and ±100 the full control effect
#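 P. falciparum expressing integrated firefly luciferase, in erythrocytes at 2% hematocrit, 0.05% parasitemia, incubated with compounds 96 h at 37 C, 5% CO2. Growth inhibition read as loss of luminescence; two-generation exposure targets delayed-death apicoplast inhibitors.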
# Shiga toxin inh: A qHTS for Small Molecule Inhibitors of Shiga Toxin | inhibition, % at 38.7 µM | AID 2315, 2010 | hit rate 9.2% among 290,000 | Vero cells, Shiga toxin protein synthesis inhibition reporter; in the data active means inhibition mostly above about 28%, no sharp cut-off; inactive means mostly below about 43%; further: 0% is about no effect
# Pf growth 48h: Primary qHTS for delayed death inhibitors of the malarial parasite plastid, 48 hour incubation; P. falciparum luciferase growth in erythrocytes, 48 h; hit rate 5.9% among 310,000; Potency, µM (series often up to 28.7 µM), without a hit: at the highest dose activity change, negative = inhibition, usual class: inhibitors; AID 504832, 2011; further: potency means the concentration at half of the fitted maximal effect; on the % scale 0 is the no-effect control and ±100 the full control effect
#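 Luciferase-expressing P. falciparum in infected erythrocytes (2% hematocrit, 0.1% parasitemia final) in RPMI 1640/0.5% Albumax were exposed to compound for 48 hours at 37 C, 5% CO2; growth read as luminescence.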
# * = called active by the depositor; ? = inconclusive; nt = no result shown; ! = not active in a repeat; [ ] = another dose, or the depositor's remark. Most compounds without a hit are left out; they make up all but 21% or so of the library. Unless noted, the call rests on the fitted dose curve; in most records, active means well fitted curve in the direction sought with a large enough effect; inconclusive means small, poorly fitted or top-dose-only effect, or another doubt; inactive means no such curve, though single readings can be large; an effect the other way counts as inactive or inconclusive.
SMILES,HCV inhibitor,Cycloheximide cs,AMA1-RON2 inh,Pf growth 96h,Shiga toxin inh,Pf growth 48h
Cc1ccc(NC(=O)Cn2c(O)c(N=NC(=O)c3ccncc3)c3ccccc32)cc1,-6%,-3,-7%,5%,8,29%
Oc1ccc(C=NC2CCCCC2)c(O)c1,1%,3,5%,10µM*,-2,9%
Cc1ccc(S(=O)(=O)c2c(N)n(-c3ccccc3)c3nc4ccccc4nc23)cc1,?,1,6%,?,-17,?
Cc1ccc2nc(-c3ccncc3)cc(-c3ccccc3)c2c1,11µM*,-2,-6%,9.3µM*,-11,10µM*
Cc1n[nH]c(C)c1CCC(=O)N/N=C/c1cccs1,5%,4,18%,66%,20,-6%
CC1CCN(CC(=O)Nc2cccc(C(=O)Nc3cccc(C(F)(F)F)c3)c2)CC1,22µM*,-3,9%,0.93µM*,-4,1.3µM*
COc1ccc(-c2nc3c(Br)c(N)c(Br)cc3o2)cc1,?,9,5%,?,19,2.3µM*
Cc1ccc(-n2c3c(cc(C(=O)NCCCN4CCOCC4)c2=O)C(=O)CC(C)(C)C3)cc1,0%,-1,1%,0.83µM*,-3,2%
Oc1c(CN2CCN(c3ccccn3)CC2)cc(Cl)c2cccnc12,5µM*,14*,?,nt,7,2.3µM*
CN(Cc1ccccc1)C(=O)[C@@H]1CCCN1C(=O)[C@@H]1CCCN1C(=O)OC(C)(C)C,nt,nt,3%,nt,nt,nt
CC(C)c1ccc(OCC(=O)Nc2ccncc2)cc1,2%,6,4%,29%,9,13%
CCS(=O)(=O)NCCc1cc2c(OC)ccc(OC)c2[nH]c1=O,-5%,-2,-3%,2.1µM*,-5,-24%
O=C(Nc1cnc2ccccc2c1)N1CCCCC1,9%,51*,-19%,-25%,82*,435%
CCCCCCSc1ccc([C@@H]2[C@@H]3C(=O)N(C)C(=O)[C@@H]3[C@]3(C(=O)OC)CCCCN23)cc1,7%,nt,0%,nt,nt,nt
O=C(NCCN1CCOCC1)C(=O)NCC1OCCN1S(=O)(=O)c1ccc(Br)cc1 (configuration not stated),7%,1,7%,5%,-10,-2%
CCNC(=O)CCCOc1ccc(Cl)cc1Cl,nt,29*,13%,?,54*,56%
CCCCOC(=O)Nc1ccc(N2CCOCC2)cc1,6%,29*,-14%,33%,80*,394%
Cn1nc(C(C)(C)C)cc1C(=O)N1CCCC(c2cc(C(=O)Nc3ccccc3Cl)no2)C1 (configuration not stated),nt,nt,-6%,nt,nt,nt
CC(=O)c1ccc(NS(=O)(=O)c2ccc(N)cc2)cc1,?,28*,-25%,19%,50*,37%
CNC(=O)C[C@@H]1C(=O)N(c2ccc(OC)cc2)CC1(C)C,nt,nt,2%,nt,nt,nt
CC(=O)Nc1cccc(-c2ccnc3c2CC(C)(C(=O)NCCC(F)(F)F)O3)c1 (configuration not stated),nt,nt,0%,nt,nt,nt
Cc1cc(C)c2c(c1)/C(=N/NC(=O)c1ccc(O)cc1)CCC2,-11%,22*,35%,-10%,36*,?
CCOc1ccc(NC(=O)c2cc3ccccc3cc2OC)cc1,10µM*,36*,4%,-44%,60*,-26%
COc1ccc(-c2coc3c(C(=O)NCC4CC4)cccc23)c(C)c1,nt,nt,-6%,nt,nt,nt
CCc1nc2c(OCC3COc4ccccc4O3)cccn2c1N(C)C(=O)c1ccccc1F (configuration not stated),nt,nt,18%,nt,nt,nt
SMILES,HCV inhibitor,Cycloheximide cs,AMA1-RON2 inh,Pf growth 96h,Shiga toxin inh,Pf growth 48h
Cc1cc(C)c(C(=O)CSc2nnc(-c3cccnc3)n2C)c(C)c1,3%,-5,6%,nt,1,12µM*
CCOC(=O)N1CCC(N2Cc3cccc(C(=O)Nc4ccc(OCC)cc4)c3C2=O)CC1,10%,-3,-16%,?,-7,?
COc1ccc(C(=O)Nc2cccc(/C=C/c3nc4ccccc4c(=O)[nH]3)c2)cc1,1.3µM*,20*,-1%,72%,107*,38%
Cn1c(=O)n(CCOc2ccccc2Cl)c2ccccc21,5%,50*,-4%,18%,79*,?
O=C(Nc1ccc(S(=O)(=O)N2CCOCC2)cc1)C1CCCCC1,-4%,-2,-2%,nt,-11,-16%
C#CCOCCOCCOCCNc1nc(N2CCN(C(=O)[C@H]([C@@H](C)O)n3cc(CCCCN)nn3)CC2)nc(N2CCN(C(=O)[C@H]([C@@H](C)CC)n3cc(CCCN=C(N)N)nn3)CC2)n1,38%,-4,-6%,4.7µM*,-6,?
N/C(=N\OC(=O)COc1cc(Cl)c(Cl)cc1Cl)c1ccncc1,-6%,10,-7%,17%,30,79%
CCOC(=O)C1C(=O)NC(C(=O)OCC)(C(=O)OCC)C1C(C)CC (configuration not stated),11%,nt,-4%,nt,nt,nt
O=C(N/N=C/c1ccc(O)cc1)/C(=C/c1ccccc1)CCO,1%,14*,12%,?,20,13µM*
CC(C)(C)C(=O)c1c(N)[nH]c(C(=O)c2ccccc2)c1-c1ccccc1Br,nt,nt,44%,nt,nt,nt
COc1cccc(OCc2nnc(SCC(=O)NCc3ccco3)n2CCc2ccccc2)c1,?,28,-2%,0%,44,?
Cc1ccc(NC(=S)N=Nc2c(O)n(C)c3ccc(S(=O)(=O)N4CCOCC4)cc23)cc1C,8%,-4,41%[11.6 µM],-27%,-20,3.3µM*
COc1cccc(C(=O)c2c(-c3ccccc3)ncc3cc(OC)c(OC)cc23)c1,?,nt,-15%,nt,nt,nt
CCOCCCNC(=O)c1c[nH]c2ccc(S(=O)(=O)Nc3cccc(OC)c3)cc2c1=O,7%,1,9%,?,23,?
CN(C(=O)COC(=O)c1ccc2c(c1)OCCO2)C1CCCCC1,33%,nt,-5%,39%,nt,12%
O=C(Nc1ccc(N2CCN(C(=O)c3ccco3)CC2)c(Cl)c1)c1cccs1,?,22*,-2%,nt,29*,5.2µM*
CCCCCC(=O)c1ccc(O)cc1O,8%,32*,0%,18%,49*,7%
CCOC(=O)[C@@H](C)N(Cc1ccc(OC)cc1)S(=O)(=O)N(Cc1ccccc1)[C@H](C(=O)OC)C(C)C,?,nt,2%,?,nt,10µM*
CCOC(=O)[C@]12CCC=C1N(Cc1ccccc1)C(=O)[C@H](CC(=O)NCC13CC4CC(CC(C4)C1)C3)C2,nt,nt,-8%,nt,nt,nt
COc1ccc2[nH]c3c(c2c1)CCN1C(=O)C(CC(=O)NCc2cccc(C(F)(F)F)c2)C[C@H](C(=O)N2CCCCC2)[C@@]31C (some centres not stated),11µM*,nt,-28%,nt,nt,nt
CC(C)CC(c1nnnn1C1CCCC1)N1CCN(C(=O)c2ccco2)CC1 (configuration not stated),?,5,-3%,9.3µM*,15,-25%
CCOc1ccc(NC(=O)CCCc2cc(-c3ccc(OCC)cc3)on2)cc1,1%,2,-1%,nt,13,-1%

# Source: PubChem BioAssay
